Reference: the antibiotic and cytotoxicity screens of Wong et al. (2023)
About 1,500 (3.8%) of roughly 39,000 compounds were called active. The sample holds actives, similar compounds and a random draw of the others, so the mix is not that of the screen.

tested on: HSkMC (human skeletal muscle cells); experiment: cytotoxicity call (relative viability < 0.9); conditions: 10 µM

Structure (SMILES) | cytotoxicity call
C[C@@H]1CN([C@@H](C)CO)C(=O)Cc2cc(NS(C)(=O)=O)ccc2O[C@@H]1CN(C)C(=O)Nc1ccc2c(c1)OCO2 | inactive
C[C@@H]1CN([C@@H](C)CO)C(=O)c2cc(NS(=O)(=O)c3ccc(Cl)cc3)ccc2O[C@@H]1CN(C)Cc1ccc(-c2ccccc2)cc1 | active
C[C@@H]1CN([C@@H](C)CO)C(=O)c2cc(NC(=O)C3CC3)ccc2O[C@H]1CN(C)S(=O)(=O)c1ccccc1 | inactive
C[C@@H]1CN([C@@H](C)CO)C(=O)c2cc(NS(C)(=O)=O)ccc2O[C@@H]1CN(C)C(=O)Nc1ccc(C(F)(F)F)cc1 | inactive
Cc1ccc(S(=O)(=O)Nc2ccc3c(c2)CC(=O)N([C@H](C)CO)C[C@H](C)[C@H](CN(C)Cc2ccc(C(F)(F)F)cc2)O3)cc1 | active
C[C@@H]1CN([C@@H](C)CO)C(=O)Cc2cc(NC(=O)Nc3ccc(F)cc3)ccc2O[C@@H]1CN(C)CC1CCCCC1 | inactive
C[C@@H]1CCCCO[C@H](CN(C)Cc2ccc(C(=O)O)cc2)[C@@H](C)CN([C@H](C)CO)C(=O)c2cc(NC(=O)Nc3ccc4c(c3)OCO4)ccc2O1 | inactive
C[C@H]1CN([C@@H](C)CO)C(=O)c2cc(NC(=O)NC3CCCCC3)ccc2O[C@H]1CN(C)S(=O)(=O)c1cn(C)cn1 | inactive
C[C@H]1CN([C@@H](C)CO)C(=O)Cc2cc(NC(=O)CCC(F)(F)F)ccc2O[C@H]1CN(C)S(=O)(=O)c1ccccc1 | inactive
Cc1cc(Cl)cc2sc(N(Cc3ccccn3)C(=O)c3ccc(S(=O)(=O)N4CCCC4)cc3)nc12 | inactive
C[C@H](CO)N1C[C@H](C)[C@H](CN(C)C(=O)Nc2cccc3ccccc23)OCCCC[C@H](C)Oc2ccc(NC(=O)Nc3ccc(C(F)(F)F)cc3)cc2C1=O | inactive
C[C@@H]1CN([C@H](C)CO)C(=O)Cc2cc(NC(=O)Nc3ccc4c(c3)OCO4)ccc2O[C@@H]1CN(C)Cc1ccc(-c2ccccc2)cc1 | active
C[C@@H]1CCCCO[C@@H](CN(C)C(=O)CCCN(C)C)[C@H](C)CN([C@H](C)CO)C(=O)c2cc(NC(=O)Nc3ccc(C(F)(F)F)cc3)ccc2O1 | inactive
COc1ccc(C#Cc2cnc3c(c2)C(=O)N([C@@H](C)CO)C[C@H](C)[C@H](CN(C)CC2CCOCC2)O3)cc1 | inactive
CC(C)NC(=O)N(C)C[C@@H]1Oc2ccc(NS(=O)(=O)c3cn(C)cn3)cc2C(=O)N([C@@H](C)CO)C[C@@H]1C | inactive
O=C(C[C@@H]1CC[C@H](NC(=O)CN2CCOCC2)[C@@H](CO)O1)NCc1cccc(F)c1 | inactive
O=[N+]([O-])c1cc(N(CCO)CCO)ccc1NCCO | inactive
C[C@H](CO)N1C[C@H](C)[C@@H](CN(C)S(=O)(=O)c2ccc(F)cc2)Oc2ccc(NC(=O)Nc3ccc(C(F)(F)F)cc3)cc2C1=O | inactive
